The record followed here is PubChem BioAssay AID493168 (National Center for Advancing Translational Sciences (NCATS), 2011).

Records with an inconclusive call do not appear. A number with no mark means an inactive call. Activity calls are given as the source filed them. Calls come from the whole dose curve; as a rule, active = well fitted inhibition curve with a large enough effect; inconclusive = small, poorly fitted or top-dose-only effect, or effect the other way; inactive = flat fitted curve, though single readings scatter.
Potency is the fitted concentration of half-maximal effect.

The target of the test is Ubiquitin carboxyl-terminal hydrolase 2 (Homo sapiens) (UniProt O75604). Put plainly: Confirmation Assay for Inhibitors of Ubiquitin-specific Protease USP2a Using CHOP2 as the Reporter.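 For activity change, negative = inhibition: plate controls were DMSO wells for no effect and full inhibition by NEM control for full effect.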 Note: nearly all actives have a fitted effect of over 55% in size. To be noted: USP2 core, Ub-CHOP2 coupled reporter fluorescence; series mostly up to 38.3 µM; activity change, negative = inhibition: at the top concentration. In short, it runs like this: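 Ub-CHOP2 cleavage coupled to reporter activation was read by fluorescence after 60 min at RT, with 25 nM final Ub-CHOP2 and substrate. Enzyme (10 nM final USP2 core) first sat 30 min with compound; data were normalized to NEM and fitted to concentration-response curves.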
Sequence of Ubiquitin carboxyl-terminal hydrolase 2 (Homo sapiens) (O75604 whole entry, looked up): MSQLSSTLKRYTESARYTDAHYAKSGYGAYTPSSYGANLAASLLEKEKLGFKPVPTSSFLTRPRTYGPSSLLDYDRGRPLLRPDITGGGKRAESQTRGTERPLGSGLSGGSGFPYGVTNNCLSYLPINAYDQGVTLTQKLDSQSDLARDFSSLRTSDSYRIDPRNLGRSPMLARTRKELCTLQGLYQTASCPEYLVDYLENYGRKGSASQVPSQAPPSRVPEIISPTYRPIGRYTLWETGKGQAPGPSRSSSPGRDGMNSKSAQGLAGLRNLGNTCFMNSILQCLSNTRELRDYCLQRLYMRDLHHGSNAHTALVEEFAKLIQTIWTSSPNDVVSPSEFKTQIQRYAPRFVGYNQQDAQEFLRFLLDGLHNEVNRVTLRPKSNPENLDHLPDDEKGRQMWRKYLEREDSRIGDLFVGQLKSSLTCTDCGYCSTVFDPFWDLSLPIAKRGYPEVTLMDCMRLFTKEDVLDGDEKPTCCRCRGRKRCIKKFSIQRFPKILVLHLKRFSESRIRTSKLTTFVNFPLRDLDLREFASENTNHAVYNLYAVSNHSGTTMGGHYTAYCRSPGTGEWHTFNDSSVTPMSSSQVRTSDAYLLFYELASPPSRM
As to `CC(C)n1c(/C=C/[C@H](O)C[C@H](O)CC(=O)O)c(-c2ccc(F)cc2)c2ccccc21`, the “activity change, negative = inhibition” value was 1.97%.
`O=C(COc1ccccc1)Nc1nnc(-c2ccc(Cl)s2)o1`: the “activity change, negative = inhibition” value is 0.422%.
The same measure, in the same setting: the figure for `CC1(C)CC(=O)C2=C(C1)Oc1ncn(CCCO)c(=N)c1C2c1ccccc1` (stereo unspecified) is -1.72%; for `CCOC(=O)Nc1ccc(S(=O)(=O)Nc2cc(C)nc(C)n2)cc1` it is 1.06%; for `Cc1cc(C)n(C(=O)c2cccc(S(=O)(=O)N3CCCC3)c2)n1` it is 3.82%.
On to `COc1ccccc1C(=O)n1nc(-c2cccnc2)nc1NCc1ccccc1`, for which the Potency is 5.85 µM (active).
Take `C=CC[C@H](CC(=O)N[C@H](CO)Cc1ccccc1)C(=O)N[C@H](COC(=O)[C@@H](CC=C)CC(=O)OC(C)(C)C)Cc1c[nH]c2ccccc12`: the “activity change, negative = inhibition” value was -0.7%.
As for `CC(=O)c1cccc(NC(=O)C(C)OC(=O)c2cc(=O)[nH]c3ccccc23)c1` (stereo unspecified), the Potency was 6.56 µM (active).
In the case of `Cc1n[nH]c(C)c1S(=O)(=O)N1CCCC(C(=O)Nc2nccs2)C1` (stereo unspecified), the “activity change, negative = inhibition” value is 1.19%.
The same measure, in the same setting: the same measure for `O=C(CSc1ncccc1-c1nc2ccccc2[nH]1)Nc1ccc2c(c1)OCCO2`: -2.15%; for `Cc1ccc(S(=O)(=O)Cc2ccc(C(=O)N3CCN(c4ccccn4)CC3)o2)cc1`: -2.6%.
Turning to `CN1CCN(CCCCOc2ccc(F)cc2)CC1`, the “activity change, negative = inhibition” value is -1.91%.
Consider `CCOc1ccc2[nH]c(=O)c(CN(Cc3cccs3)Cc3nnnn3C(C)(C)CC)cc2c1`, for which the “activity change, negative = inhibition” value is -1.09%.
For `O=C(O)CC1(CC(=O)Nc2ccc3ccccc3c2)CCCCC1`, the “activity change, negative = inhibition” value is 4.41%.
Still for that read-out and setting: the figure for `CCOc1ccc(NC(=O)N(CCCN2CCOCC2)Cc2cccnc2)cc1` is 0.0836%; for `COC(=O)c1ccc(NC(=O)CSC2=Nc3ccccc3C3CC=NN23)cc1` (stereo unspecified) it is 0.248%.
For the molecule `O=C(Nc1ccc(Nc2ccncc2)cc1)c1ccc(Nc2ccnc3ccc([N+](=O)[O-])cc23)cc1`, the Potency was 7.36 µM (active).
Turning to `COc1ccc(NC(=O)CSc2ncccc2C(=O)OC(C)C)cc1OC`, the “activity change, negative = inhibition” value is 1.81%.
Still for that read-out and setting: the figure for `COc1ccccc1C1NC(c2ccccc2OC)C(C)C(=O)C1C` (stereo unspecified) is 1.67%; for `Cc1cc(C)n2nc(S(=O)(=O)NCCc3ccccc3)nc2n1` it is -0.0643%.
Regarding `CC(OC(=O)CN(C)S(=O)(=O)c1ccc(Cl)cc1)C(=O)Nc1ccc(N2CCOCC2)cc1` (stereo unspecified), the “activity change, negative = inhibition” value is 0.112%.
